The source of these data is PubChem BioAssay.

Active and inactive are the calls of the source.

Assay [1] has as its system Plasmodium falciparum Sir2 (PF13_0152, Sir2A). Nature of the assay: pfSir2 binders on small-molecule microarrays, primary screen, biochemical, small-molecule microarray, 635 nm fluorescence (AID 1098).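 Further: score merges spot fluorescence intensity with its signal-to-noise ratio.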 Conditions: small-molecule microarray binding, fluorescence 635 nm; higher = more signal.
Assay [2] in a line: small-molecule microarray binders of probe aDKK1, primary screen, biochemical, biotinylated probe, 635/667 nm fluorescence (AID 1099).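 Further: score merges 667nm spot fluorescence with signal to noise across triplicate slides; reference of the scale not given here.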 The note with it: higher = more signal.
Assay [3] can be described thus: small-molecule microarray binders of probe aCHRDL2, primary screen, biochemical, biotinylated probe, 635/667 nm fluorescence (AID 1100). Conditions: higher = more signal.
Assay [4] can be described thus: splicing luciferase reporter signal modulators, primary screen, spliceosome inhibition project, cell-based, HEK293, splice +/- reporter (AID 1101).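 Further: HEK293 cells carrying a splicing-competent luciferase reporter gene; test concentration not given here.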 The note with it: luminescence, 24 h, higher = more signal, called active from +8 up or from −8 down. Background: A reporter such as luciferase makes a cellular process visible.
The target in assay [5] is Fibroblast growth factor 10 (Homo sapiens) (UniProt O15520). Nature of the assay: FGF10 binders on small-molecule microarrays, primary screen, biochemical, small-molecule microarray, 635 nm fluorescence (AID 1102). The note with it: FGF10 binding, fluorescence 635 nm, higher = more signal.
Fibroblast growth factor 10 (Homo sapiens), sequence (O15520 whole entry, looked up): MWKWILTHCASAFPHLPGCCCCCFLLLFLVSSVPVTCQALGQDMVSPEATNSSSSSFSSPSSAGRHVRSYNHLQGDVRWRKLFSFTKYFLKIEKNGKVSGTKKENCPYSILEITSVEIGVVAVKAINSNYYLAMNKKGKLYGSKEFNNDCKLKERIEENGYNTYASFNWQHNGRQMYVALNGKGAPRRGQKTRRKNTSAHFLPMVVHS
Assay [6] deals with glycogen synthase kinase-3 (GSK3A per assay name; protocol says GSK3B). Nature of the assay: GSK3 binders on small-molecule microarrays, primary screen, biochemical, small-molecule microarray, 635 nm fluorescence, GSK3A (AID 1103). Further: the record names both GSK3A and GSK3B. Conditions: small-molecule microarray binding, fluorescence 635 nm; higher = more signal.
The target of assay [7] is Epidermal growth factor receptor (Homo sapiens) (UniProt P00533). Nature of the assay: EGFR binders on small-molecule microarrays, primary screen, biochemical, small-molecule microarray, 635 nm fluorescence (AID 1104).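 Further: score merges 667 nm emission intensity with spot signal to noise over triplicate slides.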 Conditions: EGFR binding, higher = more signal.
Epidermal growth factor receptor (Homo sapiens), sequence (P00533 whole entry, looked up): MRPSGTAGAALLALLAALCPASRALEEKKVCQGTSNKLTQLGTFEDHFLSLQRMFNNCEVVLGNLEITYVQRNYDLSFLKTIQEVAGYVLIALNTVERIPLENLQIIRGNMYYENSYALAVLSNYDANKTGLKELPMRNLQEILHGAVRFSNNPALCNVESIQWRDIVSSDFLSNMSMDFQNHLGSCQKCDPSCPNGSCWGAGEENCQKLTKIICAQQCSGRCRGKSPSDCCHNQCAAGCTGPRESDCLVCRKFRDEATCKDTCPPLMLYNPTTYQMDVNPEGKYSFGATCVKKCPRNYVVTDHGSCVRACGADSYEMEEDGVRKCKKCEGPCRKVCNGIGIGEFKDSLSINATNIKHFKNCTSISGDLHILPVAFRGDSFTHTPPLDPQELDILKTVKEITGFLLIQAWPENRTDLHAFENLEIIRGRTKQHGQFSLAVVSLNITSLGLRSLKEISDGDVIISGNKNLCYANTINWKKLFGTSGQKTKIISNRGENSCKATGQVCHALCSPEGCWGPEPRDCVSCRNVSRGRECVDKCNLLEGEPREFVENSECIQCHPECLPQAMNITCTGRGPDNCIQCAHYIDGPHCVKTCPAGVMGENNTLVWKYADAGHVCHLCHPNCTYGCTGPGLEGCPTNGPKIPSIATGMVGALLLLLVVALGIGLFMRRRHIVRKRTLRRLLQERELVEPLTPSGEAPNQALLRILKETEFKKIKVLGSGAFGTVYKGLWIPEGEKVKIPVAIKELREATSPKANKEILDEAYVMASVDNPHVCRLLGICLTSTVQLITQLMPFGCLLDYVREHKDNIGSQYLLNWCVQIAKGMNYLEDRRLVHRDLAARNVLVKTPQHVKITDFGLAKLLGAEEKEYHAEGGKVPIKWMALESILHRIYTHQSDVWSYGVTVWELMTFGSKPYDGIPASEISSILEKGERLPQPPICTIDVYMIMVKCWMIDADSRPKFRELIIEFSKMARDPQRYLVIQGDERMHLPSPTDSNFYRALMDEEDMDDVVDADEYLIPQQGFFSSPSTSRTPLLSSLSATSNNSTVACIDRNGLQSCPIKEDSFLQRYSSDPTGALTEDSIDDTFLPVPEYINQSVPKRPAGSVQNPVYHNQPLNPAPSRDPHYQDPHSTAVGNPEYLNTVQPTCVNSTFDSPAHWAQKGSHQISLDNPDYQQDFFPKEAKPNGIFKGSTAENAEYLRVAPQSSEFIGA
Assay [8] concerns the target Follistatin-related protein 3 (Homo sapiens) (UniProt O95633). Nature of the assay: FSTL3 binders on small-molecule microarrays, primary screen, biochemical, small-molecule microarray, 635 nm fluorescence (AID 1105).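 Further: score merges emission near 667 nm and signal to noise per printed spot across three slides.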 Conditions: FSTL3 binding, higher = more signal.
Assay [9] deals with Dickkopf-related protein 1 (Homo sapiens) (UniProt O94907). Briefly: DKK1 binders on small-molecule microarrays, primary screen, biochemical, small-molecule microarray, 635 nm fluorescence scan (AID 1106).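 Further: score merges emission near 667 nm with signal to noise over three replicate slides.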 Conditions: DKK1 binding, higher = more signal.
Dickkopf-related protein 1 (Homo sapiens), sequence (O94907 whole entry, looked up): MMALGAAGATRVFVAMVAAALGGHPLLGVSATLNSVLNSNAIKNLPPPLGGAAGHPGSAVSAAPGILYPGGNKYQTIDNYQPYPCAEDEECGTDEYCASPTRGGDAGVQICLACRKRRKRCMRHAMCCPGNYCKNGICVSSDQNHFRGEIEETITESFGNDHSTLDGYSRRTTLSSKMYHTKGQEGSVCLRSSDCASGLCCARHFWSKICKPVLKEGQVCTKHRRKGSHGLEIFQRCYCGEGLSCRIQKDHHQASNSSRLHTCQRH
The subject of assay [10] is Inhibin beta A chain (activin A). Nature of the assay: INHBA (activin A) binders on microarrays, primary screen, biochemical, small-molecule microarray, 635 nm fluorescence scan (AID 1107).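 Further: mouse activin A protein probed at 4.33 µg/mL on printed slides; score merges bound-protein fluorescence near 667 nm with spot signal-to-noise.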 Conditions: small-molecule microarray binding, higher = more signal.

Follistatin-related protein 3 (Homo sapiens), sequence (O95633 whole entry, looked up): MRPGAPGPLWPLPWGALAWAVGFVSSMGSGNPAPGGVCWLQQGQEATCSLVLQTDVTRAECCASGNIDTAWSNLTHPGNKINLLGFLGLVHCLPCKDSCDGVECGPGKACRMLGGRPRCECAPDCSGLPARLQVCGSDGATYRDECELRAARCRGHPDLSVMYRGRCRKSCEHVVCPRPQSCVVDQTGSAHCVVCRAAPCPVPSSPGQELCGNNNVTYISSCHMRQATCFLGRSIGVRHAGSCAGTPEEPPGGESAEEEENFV

Consider `Cc1ccc(S[C@]2(C(=O)O)CC(=O)N(Cc3ccccc3C(F)(F)F)[C@@H]2c2ccc(CO)cc2I)cc1`, for which the composite z-score was -0.135 in assay [1]; -0.537 in assay [2]; 0.337 in [3]; -0.39 in assay [5]; -0.518 in [6]; -1.11 in [7]. Further, the composite z-score in [8] is -1; in assay [9], -1.28; in [10], 1.16. In addition, the z-score in assay [4] is -1.15 (inactive).

Regarding `O=C1C2C=CC(C(O)C=Cc3ccc([N+](=O)[O-])cc3)N(Nc3ccccc3F)C2C(=O)N1c1ccccc1` (stereo not given), the composite z-score in [1] amounted to 0.808; in assay [2], 0.468; in [3] it was 0.831; in [5] it was 1.13; in assay [6], 1.28; in assay [7], 0.464. The composite z-score was 1.13 in [8], 0.0328 in assay [9] and 1.08 in assay [10]. The z-score in [4] was 0.755 (inactive).

As for `COCC(=C=CC[C@H](O)c1ccccc1OCCO)CCO`, the composite z-score is 1.52 in [1]; 0.0439 in assay [2]; -0.423 in assay [3]; 0.919 in [5]; 0.485 in [6]; -0.865 in [7]. The composite z-score worked out at 0.612 in assay [8], 0.274 in assay [9] and 0.564 in assay [10]. The z-score in [4] is 0.338 (inactive).

On to `NCCCCCNC(=O)[C@H]1C[C@H]2C(=O)N3CCC[C@H]3C(=O)N2[C@H]1c1ccc(O)cc1`, for which the composite z-score was 0.94 in assay [1]; 1.63 in assay [2]; 0.684 in assay [3]; 1.01 in [5]; 1.28 in [6]; 0.781 in assay [7]. The composite z-score in [8] turned out to be 1.34; in assay [9], 1.24; in assay [10], 1.12. Further, the z-score in [4] was -0.391 (inactive).

In the case of `CCCCN1CC=CC23O[C@@H]4/C=C\CCCOC(=O)C4[C@H]2C(=O)N(CCCCCO)[C@@H]3C1=O` (stereo not given in full), the composite z-score in assay [1] is 1.29; in assay [2], -0.37; in assay [3], -0.167; in assay [5] it was -0.552; in [6] it was -1.34; in assay [7], -1.13. For the same compound, the results for the composite z-score in assay [8], in assay [9] and in assay [10] were -1.08, -0.443 and 0.653, respectively. The z-score in [4] is 1.08 (inactive).

As for `CCOC(=O)C[C@H]1[C@H](OC(=O)c2ccc(-c3ccccc3)cc2)[C@@H](NC(=O)c2ccccc2)c2cc(OCCCO)ccc2N1C(=O)c1ccc2ccccc2n1`, the composite z-score was -0.0092 in assay [1]; 0.32 in assay [2]; 0.339 in assay [3]; 0.47 in [5]; 0.538 in [6]; -0.0158 in assay [7]. In addition, the values for the composite z-score in assay [8], in assay [9] and in assay [10] were 0.309, 0.234 and -0.466, respectively. For the same compound, in assay [4], the z-score is 0.00513 (inactive).

For `C[C@H]1C2[C@H](Cc3ccccc3)NC(=O)[C@]23C(=O)NCC(=O)N2CCC[C@H]2C(=O)NC/C=C/CCC/C=C/C3[C@@H]2O[C@]12C` (stereo not given in full), the composite z-score in assay [1] was 0.38; in [2], -0.398; in assay [3] it was -0.269; in assay [5] it was -0.568; in [6], -1.26; in assay [7] it was -0.681. The composite z-score in [8] was -0.618; in assay [9], -0.233; in [10], 1.55. Further, in [4], the z-score is -0.0803 (inactive).

Regarding `CCOC(=O)C1=CC[C@@H](c2ccc(C(F)(F)F)cc2)N(S(=O)(=O)c2ccc(C)cc2)[C@H]1c1ccccc1`, the composite z-score is 0.544 in assay [1]; 1 in [2]; 1.12 in assay [3]; 0.485 in [5]; 1.31 in assay [6]; -0.0946 in [7]. In addition, the composite z-score in assay [8] is 0.799; in assay [9], -0.305; in assay [10] it was -0.0699. The z-score in assay [4] was -2.54 (inactive).

As to `CN1C(=O)C2C=CC(C(O)C=Cc3ccc([N+](=O)[O-])cc3)N(Nc3ccccc3)C2C1=O` (stereo not given), the composite z-score in [1] is 0.967; in assay [2] it was 0.0403; in [3] it was -0.175; in [5], 0.718; in assay [6] it was 1.15; in assay [7], 0.692. Also, the composite z-score in [8] came to 1.06; in assay [9], 0.587; in [10], 1.02. Further, the z-score in assay [4] is 1.21 (inactive).

As to `COC(=O)c1c(CC[C@@H](CO)NC(=O)NCCc2c[nH]c3ccccc23)oc(C(=O)Cc2ccccc2)c1C(=O)OC`, the composite z-score in assay [1] was 0.176; in assay [2], -0.281; in assay [3], -0.805; in [5], 0.48; in [6] it was 0.429; in assay [7], 0.398. The composite z-score was found to be 0.321 in assay [8], 0.263 in assay [9] and 0.553 in [10]. Further, the z-score in [4] is -0.251 (inactive).

Consider `C=CC1c2cc(O)c(OC)cc2CCN1Cc1cccc(OC(F)(F)F)c1` (stereo not given), for which the composite z-score in assay [1] was -0.128; in assay [2], -0.0819; in assay [3] it was 0.516; in assay [5], -0.438; in assay [6], -0.765; in assay [7] it was -0.417. Moreover, the composite z-score in assay [8] was 0.0396; in assay [9], -0.0102; in [10], 1.64. Moreover, in assay [4], the z-score is -0.918 (inactive).

Take `CN(C)CCCCCCNC(=O)[C@@H]1C[C@@H]2C(=O)N3CCC[C@H]3C(=O)N2[C@@H]1c1ccc(O)cc1`: the composite z-score in assay [1] was 0.609; in [2], 0.381; in [3], 0.234; in assay [5], 1.1; in assay [6], 1.34; in assay [7], 0.842. Moreover, the composite z-score in assay [8] turned out to be 1.48; in assay [9], 1.69; in assay [10], 0.254. The z-score in [4] was -1.51 (inactive).

With `C#CCNCc1ccccc1`, the composite z-score was -0.375 in [1]; -0.192 in assay [2]; -0.288 in assay [3]; 0.2 in [5]; 0.539 in assay [6]; 0.397 in assay [7]. Besides, the figures for the composite z-score in assay [8], in assay [9] and in [10] were 0.349, 0.183 and 0.209, respectively. In [4], the z-score was 0.258 (inactive).
